MsrA inhibitor: bovine MsrA inhibition. purified bovine MsrA, absorbance read-out. inhibition, % at 15.5 µM. actives 0.75% (n = 360,000); in the data active means inhibition above about 4.5%
HGIII-sPLA2 inh: Blocks human group III sPLA2 activity; actives 0.56% (n = 370,000); AID 743126; inhibition, % at 12.2 µM; QFRET BODIPY PC-A2 liposome hydrolysis, fluorescence;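 active means inhibition above mean plus 3 SD of compounds lying within the high and low control bounds, cut at about 19% in these data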
Target sequence (Q9NZ20 whole entry, looked up): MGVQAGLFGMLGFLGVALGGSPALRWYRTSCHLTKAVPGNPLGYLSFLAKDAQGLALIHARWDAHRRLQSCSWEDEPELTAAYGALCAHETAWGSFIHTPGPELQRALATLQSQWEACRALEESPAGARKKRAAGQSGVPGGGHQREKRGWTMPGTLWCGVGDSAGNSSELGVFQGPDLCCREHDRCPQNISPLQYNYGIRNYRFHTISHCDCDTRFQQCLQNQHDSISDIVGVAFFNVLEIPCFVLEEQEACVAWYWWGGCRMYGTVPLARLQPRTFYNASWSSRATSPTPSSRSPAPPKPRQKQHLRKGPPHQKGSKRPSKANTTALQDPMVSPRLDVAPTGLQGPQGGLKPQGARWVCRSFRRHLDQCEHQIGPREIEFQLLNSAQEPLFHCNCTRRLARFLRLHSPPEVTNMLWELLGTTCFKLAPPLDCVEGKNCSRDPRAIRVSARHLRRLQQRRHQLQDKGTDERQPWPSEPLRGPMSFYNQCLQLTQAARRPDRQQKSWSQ
MsrA act: activates bovine MsrA enzyme; purified bovine MsrA, absorbance read-out; activation, % at 10.6 µM; actives 0.3% (n = 360,000); in the data active means activation above about 7.5%
PG9 Ab binder: small molecules binding HIV-1 gp120 antibody PG9; TR-FRET gp120-PG9 antibody binding; AID 624416; inhibition, % at 6.7 µM; actives 0.43% (n = 360,000); in the data active means inhibition above about 8.5%
rCAG binder-1: binds r(CAG) RNA repeats; actives 1.3% (n = 370,000); r(CAG) RNA repeat, TO-PRO-1 dye displacement fluorescence; inhibition, % at 3 µM;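 active means inhibition above the plate cutoff, the mean of all test compounds on that plate plus 3 SD, cut at about 35% in these data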;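 further: higher means more dye released from RNA so lower well fluorescence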
rCAG bind conf: r(CAG) RNA repeat binding, confirmation; TO-PRO-1 dye displacement fluorescence; actives 70% (n = 4,300); AID 652065; shares compounds with rCAG binder-1; inhibition, % at 3 µM;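 active means inhibition above a per-plate cutoff, the mean inhibition of sample wells plus 3 SD, cut at about 35% in these data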;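 further: loss of TO-PRO-1 fluorescence as compound displaces dye from 1x1 AA loop RNA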
dCAG dye counter: DNA CAG dye complex inhibition counter-screen; shares compounds with rCAG binder-1; d(CAG) DNA oligo TO-PRO-1 dye displacement, fluorescence; inhibition, % at 3 µM; actives 94% (n = 4,300); AID 652068;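 active means inhibition above its plate's cutoff, the mean test-well inhibition plus 3 SD, cut at about 4.8% in these data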;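 further: hits displace the dye from DNA and so lower well fluorescence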
dCAG dye DR: disrupts DNA CAG TO-PRO-1 complex in dose response; shares compounds with rCAG binder-1; DNA CAG/GTC duplex TO-PRO-1 dye displacement fluorescence; IC50, µM; actives 20% (n = 250); AID 686960; in the data active means IC50 below about 10 µM
dCAG DNA bind: counter-screen for rCAG binders: DNA CAG TO-PRO-1 complex inhibitors, late stage; shares compounds with rCAG binder-1; d(CAG) DNA duplex TO-PRO-1 dye displacement, fluorescence; IC50, µM; actives 80% (n = 30); AID 720649
rCAG binder-2: binds r(CAG) RNA repeats in late stage dose response | IC50, µM | actives 100% (n = 30) | shares compounds with rCAG binder-1 | r(CAG) RNA TO-PRO-1 dye displacement, fluorescence
Each line names hits and unclear results; the compound was inactive in the other large screens (follow-up assays come after a bar, where shown). Shown are actives, neighbours in structure and some others; about 3.2% of the full set was active somewhere. Unless noted, how the calls were made is not given here.

COc1ccc([C@@H]2CC=C(C(=O)O)[C@H](c3ccc(F)cc3)N2S(=O)(=O)c2ccc(Cl)cc2)cc1	rCAG binder-1 58 | rCAG bind conf 47 | dCAG dye counter 15
CC(=O)c1ccc(OCc2c(-c3ccccc3)nnn2CC(=O)NS(=O)(=O)c2ccccc2C)cc1	rCAG binder-1 52 | rCAG bind conf 49 | dCAG dye counter 14
Cc1c(C(=O)N/N=C/c2ccccc2)sc(=S)n1C	none
Cc1cccc(/C=N/n2c(-c3cc(-c4ccccc4)n[nH]3)n[nH]c2=S)c1	none
CC(=O)c1ccc(NC(=O)CSc2nnc(-c3ccco3)c(-c3ccco3)n2)cc1	rCAG binder-1 45.4 | rCAG bind conf 36.9 | dCAG dye counter 15.5
COc1ccc(NC(=O)c2cc3c([nH]c4ccccc43)c(C)n2)cc1	none
CC(C)(C)S(=O)N1Cc2cc(C(=O)O)nc(-c3cccc(-c4cc5ccccc5o4)c3)c2[C@H]1CCO (stereo not given in full)	rCAG binder-1 38.8 | rCAG bind conf 35.0 | dCAG dye counter 13.3
CCOc1ccccc1C(=O)Nc1ccc(S(=O)(=O)Nc2cc(OC)nc(OC)n2)cc1	rCAG binder-1 51 | rCAG bind conf inactive | dCAG dye counter 7.6
CCOC(=O)c1c(-c2ccc(OC)cc2)oc2c1C(OC(C)=O)CCC2 (stereo not given)	none
C=CCN(C)CC#Cc1ccccc1C	none (no result: MsrA inhibitor, MsrA act, PG9 Ab binder)
Cc1ccc2[nH]c(C)c(/C=N/Nc3nc4ccccc4s3)c2c1	rCAG binder-1 65 | rCAG bind conf 47 | dCAG dye counter 26
CCNC(=O)C1(C)CCCN(C(=O)/C=C/c2ccccc2)C1 (stereo not given)	none
Cc1ccc(OCc2nnn(CC(=O)NS(=O)(=O)c3c(C)noc3C)c2-c2ccccc2)cc1	rCAG binder-1 61 | rCAG bind conf 67 | dCAG dye counter 19
O=C(COc1ccccc1/C=C1\SC(=S)NC1=O)Nc1ccc(F)cc1	rCAG binder-1 39.0 | rCAG bind conf 71.0 | dCAG dye counter 31.6 | dCAG dye DR inactive | dCAG DNA bind 2.79 | rCAG binder-2 1.06
COc1ccccc1NC(=O)c1cc2ccc(O)cc2o/c1=N\O	rCAG binder-1 46 | rCAG bind conf inactive | dCAG dye counter 7.5
O=C(NC(=S)Nc1ccc(S(=O)(=O)Nc2nccs2)cc1)c1ccccc1	rCAG binder-1 41 | rCAG bind conf 37 | dCAG dye counter 8.9
CCCCOC(=O)Cn1c(=O)c2c(nc3n2CCCCN3c2ccc(C)cc2)n(C)c1=O	none
COC(=O)[C@]12C[C@H](CC(=O)N3CCN(C(=O)c4ccco4)CC3)C(=O)N(Cc3ccco3)C1=C[C@H](C(C)C)O[C@@H]2C1CC1	none (no result: MsrA inhibitor, MsrA act, PG9 Ab binder)
O=C(Nc1ccccc1C(=O)NCc1ccccc1)c1ccccc1Br	none
Cc1ccc([C@@H]2CC=C(C(=O)O)[C@H](c3ccccc3)N2S(=O)(=O)c2ccc(C)cc2)cc1	rCAG binder-1 55.6 | rCAG bind conf 58.8 | dCAG dye counter 21.9
COc1cc(NS(=O)(=O)c2ccc(NC(=O)COc3ccccc3Cl)cc2)nc(OC)n1	rCAG binder-1 65 (no result: MsrA act) | rCAG bind conf 38 | dCAG dye counter 12
Cc1ccc(-c2cc(C(=O)N3CCCC3)c3ccccc3n2)s1	none
CC1(C(=O)NS(=O)(=O)Cc2ccccc2)CCN1C(=O)Cc1ccc(-c2ccccc2)cc1 (stereo not given)	rCAG binder-1 57.6 | rCAG bind conf 49.7 | dCAG dye counter 13.8
COc1cc(NC(=O)C2CCCN(S(=O)(=O)c3cccs3)C2)cc(OC)c1 (stereo not given)	none (no result: MsrA inhibitor, MsrA act, PG9 Ab binder)
CC1(C)Oc2ccc(C(=O)NC3CCCC3)cc2NC1=O	none (no result: MsrA inhibitor, MsrA act, PG9 Ab binder)
CCCn1c(=S)[nH]c2sc3c(c2c1=O)CCCC3	none
Cc1ccc(CN2CCCCC(NC(=O)c3ccc(COc4ccccc4)cc3)C2=O)cc1 (stereo not given)	none (no result: MsrA inhibitor, MsrA act, PG9 Ab binder)
COc1ccc(-n2c(SCc3nc4ccccc4[nH]3)nc3ccccc3c2=O)cc1	none (no result: MsrA inhibitor, MsrA act, PG9 Ab binder)
Cc1nn(-c2ccccc2)c2nc(-c3ccco3)cc(C(=O)O)c12	rCAG binder-1 54 | rCAG bind conf 71 | dCAG dye counter 27 | dCAG dye DR 4.3 | dCAG DNA bind 6.1 | rCAG binder-2 2.5
COC(=O)c1ccc(CSc2ncnc3ccccc23)o1	none
CCN1CCN(CCCNC(=O)c2cc3cc4ccc(OC)cc4nc3o2)CC1	none (no result: MsrA inhibitor, HGIII-sPLA2 inh, PG9 Ab binder, rCAG binder-1)
CN(CCCOC(=O)CC1C=CCC1)C1CN(Cc2cn(Cc3ccccc3Cl)nn2)S(=O)(=O)C1 (stereo not given)	none (no result: MsrA inhibitor, MsrA act, PG9 Ab binder)
CC1CN(C(=O)C2CCCC2)C(C)CN1C(=O)C1CCCC1 (stereo not given)	none
Cc1[nH][nH]c(=O)c1C(c1cc(Br)ccc1O)c1c(C)[nH][nH]c1=O	none
COc1ccccc1N=c1oc2cc(O)ccc2cc1C(N)=O	rCAG binder-1 40 | rCAG bind conf inactive | dCAG dye counter inactive
O=C(c1ccccc1NS(=O)(=O)c1ccc(Cl)cc1)N1CCc2ccccc21	rCAG binder-1 47.1 | rCAG bind conf 60.9 | dCAG dye counter 15.2
Cc1cc(C=C2C(=O)c3ccccc3C2=O)c(C)n1-c1cccc(C(=O)O)c1	rCAG binder-1 56.5 | rCAG bind conf 50.8 | dCAG dye counter 14.6
O=C(Nc1ccc(Cl)c(Cl)c1)Nc1nccs1	rCAG binder-1 62 | rCAG bind conf inactive | dCAG dye counter 22
COC(=O)c1ccccc1NCc1cc(=O)oc2cc(O)c(O)cc12	rCAG binder-1 36.3 | rCAG bind conf 52.1 | dCAG dye counter 22.8
C=CC[C@H]1c2ccccc2[C@H]2N3N=Cc4ccccc4[C@H]3[C@H](CCCC)C(=O)N2N1C(=O)NCc1ccccc1	none (no result: MsrA inhibitor, MsrA act, PG9 Ab binder)
CCc1nnc(NS(=O)(=O)c2ccc(NC(=O)c3cccc(Cl)c3)cc2)s1	rCAG binder-1 54 | rCAG bind conf 50 | dCAG dye counter 10 | dCAG dye DR inactive
Cc1ccc(S(=O)(=O)Nc2ccc3cc([N+](=O)[O-])ccc3c2[N+](=O)[O-])cc1	rCAG binder-1 83 | rCAG bind conf 82 | dCAG dye counter 47
C#CCN1CC(N(C)CCOC(=O)c2ccc(F)cc2)CS1(=O)=O (stereo not given)	none (no result: MsrA inhibitor, MsrA act, PG9 Ab binder)
NS(=O)(=O)c1cccc(NC(=O)CSc2nc3nc(-c4cccs4)cc(C(F)(F)F)c3c(=O)[nH]2)c1	rCAG binder-1 50 | rCAG bind conf 77 | dCAG dye counter 45
C#CCN1CC(N(C)CCOC(=O)CC2C=CCC2)CS1(=O)=O (stereo not given)	none (no result: MsrA inhibitor, MsrA act, PG9 Ab binder)

Screening results as filed in PubChem BioAssay.
